# Laboratory results: PubChem BioAssay (NCI)
# About 83,000 compounds went through this panel and 20% of them were active in at least one assay; those are over-represented in the sample as a whole.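 Growth was measured after 48 h exposure to one concentration of compound in 96-well plates. Values under 10 count as active.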 Values without a mark were called inactive. The source made the active and inactive calls.
# Legend:
# Assay in all cases: NCI-60 one-dose screen, 48 h (100 = growth as untreated, 0 = no growth, -100 = all killed)
# Settings in all cases: 10 µM unless noted
# HCT-15 colon = test system: HCT-15 colon
# HT29 colon = test system: HT29 colon
# SNB-75 CNS = test system: SNB-75 CNS
# SNB-19 CNS = test system: SNB-19 CNS
# U251 CNS = test system: U251 CNS
# SK-MEL-5 melanoma = test system: SK-MEL-5 melanoma
# UACC-62 melanoma = test system: UACC-62 melanoma
# LOX IMVI melanoma = test system: LOX IMVI melanoma
# SK-MEL-28 melanoma = test system: SK-MEL-28 melanoma
# SK-MEL-2 melanoma = test system: SK-MEL-2 melanoma
# EKVX NSCLC = test system: EKVX NSCLC
# SN12C renal = test system: SN12C renal
# UO-31 renal = test system: UO-31 renal
# TK-10 renal = test system: TK-10 renal
# ACHN renal = test system: ACHN renal
# CAKI-1 renal = test system: CAKI-1 renal
# CCRF-CEM leukemia = test system: CCRF-CEM leukemia
# MOLT-4 leukemia = test system: MOLT-4 leukemia
# PC-3 prostate = test system: PC-3 prostate
# A498 renal = test system: A498 renal
SMILES,growth (HCT-15 colon),growth (HT29 colon),growth (SNB-75 CNS),growth (SNB-19 CNS),growth (U251 CNS),growth (SK-MEL-5 melanoma),growth (UACC-62 melanoma),growth (LOX IMVI melanoma),growth (SK-MEL-28 melanoma),growth (SK-MEL-2 melanoma),growth (EKVX NSCLC),growth (SN12C renal),growth (UO-31 renal),growth (TK-10 renal),growth (ACHN renal),growth (CAKI-1 renal),growth (CCRF-CEM leukemia),growth (MOLT-4 leukemia),growth (PC-3 prostate),growth (A498 renal)
O=[N+]([O-])c1cccc(/C=C/c2ccccn2)c1,42.7%,98%,58.3%,74.5%,38.4%,79%,86.1%,102%,128%,117%,74.3%,84.3%,69.4%,104%,72.1%,52.3%,65.5%,75.2%,–,–
COc1ccc(OC)c(/C=C2\COc3ccc(O)c(O)c3C2=O)c1,1.18% (active),33.7%,11.7%,33.9%,19%,–,28.9%,-63.1% (active),48.7%,76.6%,57.9%,-4.71% (active),-25.8% (active),41.5%,19.6%,31.2%,-0.701% (active),4.32% (active),26.6%,107%
COc1ccc(-c2cc(-c3ccc(Nc4nc(Nc5ccccc5)nc(Nc5ccc(Cl)cc5)n4)cc3)nc(N)n2)cc1,76.6%,52%,55.6%,68.7%,24.7%,60.7%,58.8%,55%,84.8%,70.7%,58.8%,75%,69%,98%,74.6%,75.8%,27.1%,28.6%,–,–
COC1(CC[C@@H](C)COC2OC(CO)C(O)C(O)C2O)O[C@H]2C[C@H]3[C@@H]4CC=C5C[C@@H](OC6OC(CO)C(OC7OC(C)C(O)C(O)C7O)C(O)C6OC6OC(C)C(O)C(O)C6O)CC[C@]5(C)[C@H]4CC[C@]3(C)[C@H]2[C@@H]1C (stereo partly specified),-88.7% (active),-76.6% (active),-70.5% (active),-64.1% (active),-98.1% (active),-65.1% (active),-92.1% (active),-95.9% (active),-95.7% (active),-71% (active),4.85% (active),-64.7% (active),-65.4% (active),-60.4% (active),-87.4% (active),-76.5% (active),-95.2% (active),-99.1% (active),–,–
Cc1ccc(O)c(C(=O)c2ccccc2Cl)c1,99.5%,108%,79.3%,109%,98.5%,97.6%,101%,101%,105%,112%,87.7%,103%,79.7%,98.4%,94.8%,84.2%,115%,94.8%,–,–
CCCCC1COc2cccc3c(SCC(=O)N(C)c4cccc(Cl)c4)cc[n+]1c23 (stereo unspecified),101%,100%,137%,98.7%,112%,–,101%,102%,106%,105%,113%,94.4%,90.7%,110%,101%,102%,105%,109%,106%,–
COc1ccc(/C(C)=C(\c2ccc(Cl)cc2)c2ccc(OCCN3CCCCCC3)cc2)cc1F,-23.9% (active),10%,75.6%,65.9%,39.8%,–,48.2%,-47% (active),26%,74.5%,57.7%,57.4%,32.4%,81.7%,64.5%,22.6%,36.2%,26.6%,41%,77.6%
O=C(CCc1nc(-c2cccc(Cl)c2)no1)Nc1ccccn1,95.2%,106%,93.7%,97.6%,111%,–,91%,97.3%,99.5%,105%,92.6%,94.9%,88.1%,111%,101%,89.4%,95%,96.8%,97.4%,92.5%
Cc1cn(C2CCCCC2)c(=O)[nH]c1=O,99.2%,96%,94.4%,114%,108%,105%,109%,111%,109%,127%,121%,108%,99.8%,99.8%,103%,119%,117%,96.6%,–,–
CC(C)(C)OC(=O)N1Cc2cc3ccccc3nc2C1CO (stereo unspecified),118%,101%,76.8%,111%,103%,96.9%,100%,101%,101%,–,92.9%,98.9%,87%,106%,111%,53.2%,–,128%,–,97.1%
COc1ccc(-c2cc(-c3ccc(Nc4nc(Nc5ccccc5)nc(Nc5ccc(Cl)cc5)n4)cc3)nc(N)c2C#N)cc1,-33.6% (active),6.85% (active),26.7%,71.9%,-57.9% (active),-21.8% (active),22.8%,-97.3% (active),-72.9% (active),-33% (active),18.7%,25.7%,-71.5% (active),-86.6% (active),-82.2% (active),-20.4% (active),3.41% (active),2.08% (active),–,–
CCCCOc1nc2ccc(Cl)cc2cc1/C=C/C(=O)/C=C1/CC(c2cc3cc(Cl)ccc3nc2OCCCC)Nc2ccccc2N1 (stereo unspecified),94.1%,101%,86.2%,99.1%,96.4%,–,89.1%,94.4%,105%,102%,78.6%,91.8%,77.4%,113%,92.7%,81.9%,101%,100%,91.6%,102%
CC(C)c1ccc(NC(=O)Cc2ccc(Nc3ncnc4cc(-c5cnn(CCN(C)C)c5)ccc34)cc2)cc1,-53.1% [30 µM] (active),-45.4% [30 µM] (active),-82.6% [30 µM] (active),-86.1% [30 µM] (active),-65.7% [30 µM] (active),–,-89.1% [30 µM] (active),-65.1% [30 µM] (active),-82.2% [30 µM] (active),65.7% [30 µM],-49.6% [30 µM] (active),-95.9% [30 µM] (active),-72.9% [30 µM] (active),-57.3% [30 µM] (active),-71.5% [30 µM] (active),-40.7% [30 µM] (active),-28.2% [30 µM] (active),-50.9% [30 µM] (active),-78.1% [30 µM] (active),42.2% [30 µM]
O=C(Oc1ccc[nH]c1=O)c1cc([N+](=O)[O-])cc([N+](=O)[O-])c1,103%,112%,97.1%,114%,109%,105%,114%,99.5%,122%,-11.5% (active),112%,107%,96.7%,90.3%,107%,–,–,135%,–,–
NC(=Nc1ccc(N)cc1)C(N)=Nc1ccc(N)cc1,98.5%,113%,91.8%,102%,101%,98.7%,104%,97.2%,117%,-7.4% (active),107%,104%,92.9%,87.3%,93.4%,–,–,124%,–,91.3%
